Data from PubChem BioAssay AID1159580 (chemical genetic matrix, 2015).
Where “and” joins values, the source holds several entries; their conditions need not be identical. Equal entries are not always repeated. The whole screen tested about 5,500 compounds, of which about 2,000 (36%) were called active. Not shown: some 18% with an inconclusive outcome. Rule as the data show it: active = normalized growth mostly below about 0.91 (no sharp cut-off); inconclusive = no clear call, values can overlap the other calls; inactive = mostly above about 0.92. The list shows a part of the results.

Assay: chemical genetic growth profiling, strain panel (AID 1159580);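 also: tested at 20 µM; growth read once vehicle control cultures reached saturation at 30 °C; 1 = growth at the plate median or of vehicle wells; lower values mean less growth of the strain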
Conditions: S. cerevisiae deletion strains, growth OD

Measured: normalized growth

CC(C)[C@@H]1CC[C@@H](C)CC1=O
inactive: locus YAL013W, strain DEP1, stronger effect = lower value 1.01 | locus YAL021C, strain ccr4, stronger effect = lower value 0.945 | locus YAL026C, strain drs2, stronger effect = lower value 1.01 | locus YAL030W, strain snc1, stronger effect = lower value 0.998 | locus YBL061C, strain skt5, stronger effect = lower value 0.993 | locus YBR009C, strain hhf1, stronger effect = lower value 0.981 | locus YBR021W, strain FUR4, stronger effect = lower value 0.98 | locus YBR023C, strain chs3, stronger effect = lower value 0.993 | locus YBR171W, strain sec66, stronger effect = lower value 0.986 | locus YBR229C, strain ROT2, stronger effect = lower value 1.01 | locus YBR231C, strain swc5, stronger effect = lower value 0.988 | locus YBR279W, strain paf1, stronger effect = lower value 0.994 | locus YCL011C, strain gbp2, stronger effect = lower value 0.967 | locus YCL016C, strain dcc1, stronger effect = lower value 0.978 | locus YCL029C, strain bik1, stronger effect = lower value 1.01 | locus YCL061C, strain MRC1, stronger effect = lower value 0.997 | locus YCL069W, strain vba3, stronger effect = lower value 0.99 | locus YCR088W, strain abp1, stronger effect = lower value 0.997 | locus YDL005C, strain med2, stronger effect = lower value 0.998 | locus YDL035C, strain GPR1, stronger effect = lower value 1.02 | locus YDL040C, strain nat1, stronger effect = lower value 1 | locus YDL074C, strain BRE1, stronger effect = lower value 1.02 | locus YDL101C, strain DUN1, stronger effect = lower value 1.02 | locus YDL134C, strain PPH21, stronger effect = lower value 1.02 | locus YDL185W, strain tfp1, stronger effect = lower value 1.01 | locus YDL192W, strain arf1, stronger effect = lower value 1.02 | locus YDR001C, strain nth1, stronger effect = lower value 1.01 | locus YDR069C, strain doa4, stronger effect = lower value 1.01 | locus YDR101C, strain arx1, stronger effect = lower value 1.01 | locus YDR137W, strain rgp1, stronger effect = lower value 1 | locus YDR150W, strain NUM1, stronger effect = lower value 1.02 | locus YDR159W, strain sac3, stronger effect = lower value 0.996 | locus YDR162C, strain NBP2, stronger effect = lower value 1.04 | locus YDR195W, strain ref2 0.976 | locus YDR297W, strain sur2, stronger effect = lower value 0.987 | locus YDR318W, strain mcm21, stronger effect = lower value 0.998 | locus YDR334W, strain swr1, stronger effect = lower value 0.993 | locus YDR335W, strain msn5, stronger effect = lower value 0.987 | locus YDR388W, stronger effect = lower value 1 | locus YDR392W, strain spt3, stronger effect = lower value 0.963 | locus YDR502C, strain sam2, stronger effect = lower value 1.01 | locus YEL003W, strain gim4, stronger effect = lower value 0.995 | locus YEL037C, strain rad23, stronger effect = lower value 0.982 | locus YEL061C, strain CIN8 (second series), stronger effect = lower value 0.989 | locus YEL061C, strain CIN8, stronger effect = lower value 1 | locus YER015W, strain faa2, stronger effect = lower value 0.984 | locus YER016W, strain bim1, stronger effect = lower value 0.991 | locus YER110C, stronger effect = lower value 1.01 | locus YER111C, strain swi4, stronger effect = lower value 1 | locus YER155C, strain BEM2 (second series), stronger effect = lower value 0.99 | locus YER155C, strain BEM2, stronger effect = lower value 0.998 | locus YER167W, strain BCK2, stronger effect = lower value 1.02 | locus YFR010W, strain ubp6, stronger effect = lower value 0.996 | locus YGL078C, strain dbp3, stronger effect = lower value 1 | locus YGL086W, strain mad1, stronger effect = lower value 1.01 | locus YGL167C, strain pmr1, stronger effect = lower value 0.992 | locus YGL173C, strain kem1, stronger effect = lower value 0.999 | locus YGL227W, strain vid30, stronger effect = lower value 1 | locus YGL240W, strain doc1, stronger effect = lower value 1 | locus YGL248W, strain PDE1, stronger effect = lower value 1.02 | locus YGL253W, strain hxk2, stronger effect = lower value 0.992 | locus YGR078C, strain PAC10, stronger effect = lower value 1.02 | locus YGR135W, strain pre9, stronger effect = lower value 1.01 | locus YGR229C, strain SMI1, stronger effect = lower value 1.05 | locus YGR252W, strain gcn5, stronger effect = lower value 1.03 | locus YHR013C, strain ard1, stronger effect = lower value 0.979 | locus YHR027C, strain rpn1, stronger effect = lower value 1 | locus YHR030C, strain SLT2, stronger effect = lower value 1.01 and 0.977 | locus YHR079C, strain IRE1 (second series), stronger effect = lower value 0.995 | locus YHR079C, strain IRE1, stronger effect = lower value 0.976 | locus YHR094C, strain hxt1, stronger effect = lower value 1.02 | locus YHR129C, strain ARP1, stronger effect = lower value 1.01 | locus YHR142W, strain chs7, stronger effect = lower value 0.968 | locus YHR200W, strain rpn10, stronger effect = lower value 1.01 | locus YIL066C, strain RNR3, stronger effect = lower value 1.04 | locus YIL073C, strain SPO22, stronger effect = lower value 1.06 | locus YIL125W, strain kgd1, stronger effect = lower value 1.02 | locus YIR030C, strain dcg1, stronger effect = lower value 1.01 | locus YJL092W, strain hpr5, stronger effect = lower value 0.989 | locus YJL095W, strain BCK1 (second series), stronger effect = lower value 0.978 | locus YJL095W, strain BCK1, stronger effect = lower value 1.06 and 0.982 | locus YJL115W, strain asf1, stronger effect = lower value 0.991 | locus YJL129C, strain trk1, stronger effect = lower value 1.01 | locus YJL134W, strain LCB3, stronger effect = lower value 1.01 | locus YJL154C, strain vps35, stronger effect = lower value 0.989 | locus YJL164C, strain tpk1, stronger effect = lower value 0.961 | locus YJL166W, strain qcr8, stronger effect = lower value 0.995 | locus YJL168C, strain set2, stronger effect = lower value 0.996 | locus YJL187C, strain SWE1 (second series), stronger effect = lower value 1.03 | locus YJL187C, strain SWE1, stronger effect = lower value 0.99 | locus YJR043C, strain POL32, stronger effect = lower value 1.02
